Dicer processing: inhibitors of human Dicer processing of pre-microRNA; 6% of 47,000 active; z-score at 25 µM; Q9UPY3; AID 1347074; cat-ELCCA pre-miR-21 Dicer processing, chemiluminescence; hits give high values; in the data active = z-score above about 3, passing the limit was not always enough;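 note: plate controls were vehicle for no effect and no enzyme for full effect; higher signal means more uncleaved substrate so more Dicer inhibition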
Target sequence (Q9UPY3 whole entry, looked up): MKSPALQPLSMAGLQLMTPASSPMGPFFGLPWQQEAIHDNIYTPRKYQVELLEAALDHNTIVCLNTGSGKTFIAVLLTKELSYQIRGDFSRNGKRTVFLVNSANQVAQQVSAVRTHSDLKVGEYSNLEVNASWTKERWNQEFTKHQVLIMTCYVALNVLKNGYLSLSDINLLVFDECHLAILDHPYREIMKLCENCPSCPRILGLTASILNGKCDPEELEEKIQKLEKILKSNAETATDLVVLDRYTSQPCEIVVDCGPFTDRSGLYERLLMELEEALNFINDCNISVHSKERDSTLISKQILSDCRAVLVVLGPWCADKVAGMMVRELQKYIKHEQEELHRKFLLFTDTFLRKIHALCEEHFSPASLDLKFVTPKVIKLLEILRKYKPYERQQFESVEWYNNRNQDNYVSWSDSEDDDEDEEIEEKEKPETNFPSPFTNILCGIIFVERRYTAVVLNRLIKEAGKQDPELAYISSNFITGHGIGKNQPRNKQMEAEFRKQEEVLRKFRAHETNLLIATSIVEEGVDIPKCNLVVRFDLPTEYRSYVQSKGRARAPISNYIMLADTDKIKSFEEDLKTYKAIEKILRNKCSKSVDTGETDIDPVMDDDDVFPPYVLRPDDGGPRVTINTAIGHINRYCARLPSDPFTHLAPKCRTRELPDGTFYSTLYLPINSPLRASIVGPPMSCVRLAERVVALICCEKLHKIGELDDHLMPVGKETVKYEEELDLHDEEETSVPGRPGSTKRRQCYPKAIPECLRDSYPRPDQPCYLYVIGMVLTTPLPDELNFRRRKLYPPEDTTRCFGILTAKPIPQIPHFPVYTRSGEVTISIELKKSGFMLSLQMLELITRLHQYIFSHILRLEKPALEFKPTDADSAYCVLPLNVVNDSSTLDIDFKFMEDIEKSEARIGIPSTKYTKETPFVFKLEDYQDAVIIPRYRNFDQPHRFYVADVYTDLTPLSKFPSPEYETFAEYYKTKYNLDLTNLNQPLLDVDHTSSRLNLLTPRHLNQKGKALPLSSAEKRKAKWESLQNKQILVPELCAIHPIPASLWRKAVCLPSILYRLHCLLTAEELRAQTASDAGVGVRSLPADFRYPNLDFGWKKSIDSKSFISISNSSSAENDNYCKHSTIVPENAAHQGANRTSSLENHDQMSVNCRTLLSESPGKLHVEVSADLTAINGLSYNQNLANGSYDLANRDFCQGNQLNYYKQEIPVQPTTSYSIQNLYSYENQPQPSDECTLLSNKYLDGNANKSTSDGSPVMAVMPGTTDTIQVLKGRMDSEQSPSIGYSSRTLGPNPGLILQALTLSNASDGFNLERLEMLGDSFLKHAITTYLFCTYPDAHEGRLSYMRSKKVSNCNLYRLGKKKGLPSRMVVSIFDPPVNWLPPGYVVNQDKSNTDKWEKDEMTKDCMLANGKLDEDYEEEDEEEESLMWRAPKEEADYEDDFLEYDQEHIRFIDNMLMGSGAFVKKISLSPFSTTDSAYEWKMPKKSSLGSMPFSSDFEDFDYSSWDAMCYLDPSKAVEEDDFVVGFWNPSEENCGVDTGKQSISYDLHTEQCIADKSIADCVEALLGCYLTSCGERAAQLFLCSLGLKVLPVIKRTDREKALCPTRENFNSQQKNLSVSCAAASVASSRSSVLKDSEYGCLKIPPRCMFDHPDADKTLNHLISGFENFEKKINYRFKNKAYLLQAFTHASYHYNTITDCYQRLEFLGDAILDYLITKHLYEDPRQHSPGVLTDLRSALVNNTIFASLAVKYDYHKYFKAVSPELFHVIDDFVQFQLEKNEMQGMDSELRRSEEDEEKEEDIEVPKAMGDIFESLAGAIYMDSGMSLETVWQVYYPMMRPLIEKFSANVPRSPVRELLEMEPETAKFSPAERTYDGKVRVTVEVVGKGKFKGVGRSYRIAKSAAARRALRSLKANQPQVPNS
* hit, by the source's call. This is one part of a sample in which hits are shown more often than they occur.

SMILES	Dicer processing
COc1ccc(-c2cn3cccc(OCc4ccc(Cl)c(Cl)c4)c3n2)cc1	-1.1
CCCCC(=O)Nc1sc2c(c1C(=O)OCC)CC(C)(C)OC2	-0.37
COc1ccc(C(=O)/C(C#N)=N/Nc2cccc(Cl)c2Cl)cc1	8.3*
O=C1CC(c2ccc(F)cc2)c2ccc3ccccc3c2N1 (configuration not stated)	-0.44
CNc1ncnc(NNC(=O)Nc2ccc(Cl)cc2)c1[N+](=O)[O-]	4.5*
NNC(=S)Nc1ccccc1Cl	1.4
COc1cc(OC)c(C2Nc3cccc4cccc(c34)N2)c(OC)c1	1.8
CC1=C(C(=O)OC(C)C)C(c2cccnc2)C2=C(CC(c3ccc(Cl)cc3)CC2=O)N1 (configuration not stated)	1.7
COc1ccc(C2C/C(=N/O)C(C)C(c3ccc(OC)cc3)N2)cc1 (configuration not stated)	1.4
N#Cc1cnn(-c2ccc(F)cc2)c1NC(=O)C1CCCCC1	-0.55
Nc1ccc(Cc2nc3ccccc3[nH]2)cc1	1.3
O=C(NC(=S)Nc1c(Cl)cc(Cl)cc1Cl)c1ccccc1	-1.2
O=C(C1Cc2ccccc2C1)N1CCOCC1	7.3*
CCc1ccc(-c2cc(O)cc3sc(=O)oc23)cc1	1.9
CC1(C)CC(=O)c2cnc(NC(=O)Nc3ccccc3)nc2C1	0.9
O=C1SC(Nc2ccc(F)cc2)C(=O)N1c1ccccc1 (configuration not stated)	1.9
CCN(CC)CC(=O)N1c2ccccc2Sc2ccccc21	1.6
CC1CCc2c(sc3nnn(CC(=O)N4CCCCC4)c(=O)c23)C1 (configuration not stated)	2
CCCc1cnc(N2CCN(S(C)(=O)=O)CC2)nc1	3.5*
FC(F)(F)C1=CC(c2ccccc2)=NCCN1	3.1*
Cc1noc(C)c1NC(=O)NC1CCCc2ccccc21 (configuration not stated)	-0.44
CCOC(=O)/C(C#N)=C/Nc1nc2ccc(F)cc2s1	-0.83
CC1CCN(C(=O)Cn2cnc3c2c(=O)n(C)c(=O)n3C)CC1	3.1*
CC(C)(C)OC(=O)N[C@@H](Cc1ccccc1)C(=O)NNC(=S)NCC1CC1	2.1
CC1(C(=O)O)Cc2ccccc2C(=O)O1 (configuration not stated)	3.9*
SMILES	Dicer processing
CC(C)(C)c1ccc(-c2cc(NC(=O)c3ccccc3F)n[nH]2)cc1	1.1
N#CCCN(Cc1ccccc1)C(=O)c1ccccc1	-0.67
COc1ccc(C2CC(=O)C3=C(C2)Nc2ccccc2N(C(=O)C2CC2)C3c2cccnc2)cc1OC (configuration not stated)	-0.58
CC1=C(C(=O)OC2CCCC2)C(c2cccc(F)c2)C2=C(CC(C)(C)CC2=O)N1 (configuration not stated)	0.52
CC1=CCC2C(=O)N(c3cc(C)on3)C(=O)C2C1 (configuration not stated)	-0.01
COc1ccc(CCNC(=S)NCCc2ccccc2)cc1OC	0.7
Nc1ccc(-c2nc3ccccc3[nH]2)cc1	-0.71
CC(=O)CSc1sc(C(C)=O)c(-c2ccccc2)c1C#N	-2.8
O=C(NCc1ccco1)C1CCCN1S(=O)(=O)c1ccc2ccccc2c1 (configuration not stated)	-0.9
Nc1ncnc(Nc2ccc(Oc3ccc(Cl)cc3)cc2)n1	-0.35
O=C1CSC(=Nc2cc(Cl)cc(Cl)c2)N1Cc1cccs1	1
Cc1onc(-c2c(Cl)cccc2Cl)c1C(=O)Oc1ccc(Cl)c(Cl)c1	0.78
N=C(N)SCc1cc2ccccc2o1	3.2*
NC(=S)N/N=C/Cc1nnnn1-c1ccc(-c2ccccc2)cc1	3.2*
O=C1c2oc3ccccc3c(=O)c2C(c2ccc(F)cc2)N1Cc1ccc2c(c1)OCO2 (configuration not stated)	1.4
c1ccc2[nH]c(CCc3nc4ccccc4[nH]3)nc2c1	0.25
COC(OC)c1ccc2c(N)c(C(=O)c3ccc(Cl)cc3)sc2n1	-0.26
COc1cccc(-n2c(N)c(C#N)c3ccc([N+](=O)[O-])cc3c2=O)c1	-0.03
Nc1ncnc2nc(SCCC(=O)O)[nH]c12	3.8*
O=C(O)CCCC(=O)NCc1ccc2c(c1)OCO2	1.3
CN(C)c1ccc(C2CC(=O)C3=C(C2)Nc2ccccc2NC3c2ccccc2)cc1 (configuration not stated)	4.8*
COc1ccc(-c2cc(OC(=O)c3ccccc3C)c3c(C)oc(C)c3c(=O)c2)cc1	6.7*
Cc1nn(C)c(=O)c(N)c1-c1cc(-c2ccsc2)n[nH]1	-0.27
O=C(O)Cn1c(SCc2ccccc2)nc2ccccc21	1.2
NC(=O)CSc1nc(=O)cc(N)n1-c1ccc(F)cc1	-0.36
SMILES	Dicer processing
C=CCn1c(SCc2n[nH]c(=S)n2C)nnc1-c1ccccc1	-0.49
COc1ccc(-c2cc3nccc(-c4cc(Cl)ccc4O)n3n2)cc1	5.2
O=C1C(=O)N2C(=C1C(=O)N1CCOCC1)c1ccccc1CC21CCCC1	-1.1
N#CC1=C(N)Oc2n[nH]c(-c3ccccc3)c2C12C(=O)Nc1ccc(F)cc12 (configuration not stated)	-0.26
C#CCSc1nc(C)c(Cc2c(F)cccc2Cl)c(=O)[nH]1	0.46
CC1(C)SC(c2ccc(Cl)cc2Cl)NC1C(=O)O (configuration not stated)	0.05
O=C1CC(NCCc2c[nH]c3ccccc23)C(=O)N1c1cccc(Cl)c1 (configuration not stated)	0.63
CCSc1nnc(NC(=O)c2cc3ccccc3c(=O)o2)s1	-1.5
CC(CC(=O)O)CC(=O)Nc1ccccn1 (configuration not stated)	0.15
O=C1CC(c2ccccc2)CC2=C1C(c1ccco1)n1ncnc1N2 (configuration not stated)	3.9*
CCCS(=O)(=O)c1csc(C(=O)OC)c1-n1cccc1	-0.28
CSc1sc(C(=O)O)c(N)c1S(=O)(=O)C(C)C	-1.3
CC1=CC(C)(C)N(C(=O)Nc2ccccc2)c2c(C)cc(C)cc21	1.5
COC(=O)C(O)(c1ccc(N(C)C(=O)Nc2cccc(Cl)c2)cc1)C(F)(F)F (configuration not stated)	2.5
Cc1csc2sc(-c3ccnc(SCc4ccccc4)n3)c(C)c12	0.18
CC(=O)Nc1nc2ccccc2n1CCN(C)C	24
CCSc1nc2c(c(=O)n(C)c(=O)n2C)n1Cc1ccccc1C	-0.76
Cc1ccc(S(=O)(=O)N2CCCOC2)cc1	3.8*
COc1cccc(Nc2nc3ccccc3s2)c1	0.59
Cc1ccc(-c2cn3ccc(C)cc3n2)cc1	1.1
Cn1c(-c2ccccc2)cnc1NCc1cc(Br)ccc1F	1.1
CCOc1ccc2nc(Nc3nc(C)cc(C(F)(F)F)n3)nc(C)c2c1	35
Cc1ccc(-c2cc(O)cc3sc(=O)oc23)cc1	8.1*
COc1ccc(O)c(C2=NN3C(C2)c2ccccc2OC3c2ccsc2)c1 (configuration not stated)	5.5*
C=CCN1C(=O)/C(=C\c2ccccc2Cl)N=C1c1ccccc1	-0.82
SMILES	Dicer processing
CCCCCCCNC1CC(=O)N(c2ccc(F)cc2)C1=O (configuration not stated)	3.9*
COc1ccc(-c2noc(-c3cc(OC)cc(OC)c3)n2)cc1	2.2
Oc1sc(-c2ccccc2)cc1/C=N/c1nc(-c2ccccc2)cs1	0.1
CC(C)(C)c1ccc(-c2nc(-c3ccccn3)no2)cc1	2.4
Cc1nc(-c2ccc(-c3ccccc3)cc2)cs1	0.49
O=C(O)CSCC(=O)Nc1ccccn1	8.4
CCOC(=O)c1cncc(Br)c1	2.2
COc1ccc2sc(C(=O)O)c(Br)c2c1	4.3*
CCOC(=O)c1c(N)oc2c(-c3ccc(CC)cc3)c3c(C(=O)OCC)c(N)oc3cc12	0.57
O=C(Nc1ccc(Cl)cc1Cl)c1cccnc1Sc1cccc(C(F)(F)F)c1	-0.5
COc1ccc(C2Nc3ccccc3NC3=C2C(=O)CC(c2cccs2)C3)cc1Br (configuration not stated)	-0.98

Screens (PubChem)
